The source made the active and inactive calls. Entries that show only a call come without a potency. The call rests on the fitted dose curve; in most records, active means well fitted curve in the direction sought with a large enough effect in the repeat runs; inconclusive means weak or mixed curves; inactive means flat fitted curve, though single readings scatter.
assay: qHTS assay to test for compound auto fluorescence at 460 nm (blue) in HEK293 cells (AID 720678); settings: blue autofluorescence 405/460 nm; series mostly up to 91.3 µM
Description: National Center for Advancing Translational Sciences [NCATS]
NIH Chemical Genomics Center [NCGC]
U.S. Environmental Protection Agency [EPA]
National Institutes of Environmental Health Sciences [NIEHS]
National Toxicology Program [NTP]
U.S. Food and Drug Administration [FDA]
Compound auto fluorescence often interferes with screening of the compound library against various biological targets and signaling pathways. Some of these compounds may have fluorophoric properties. Such properties may interfere with the assay outputs resulting in false positives and/or negatives. To decrease such complications and ensure the compound activities are relevant in terms of biological response, the Tox21 10K compound library was screened for auto fluorescence.
From the fluorophores used as reporter signals in our screening assays, the auto fluorescence equivalencies of compounds against three fluorophores have been evaluated: Triamterene, Fluorescein and Rose Bengal sodium for blue, green and red fluorescence, respectively. The fluorescence intensities were measured using Excitation/Emission wavelengths at 405/460nm, 485/535nm and 540/590nm for blue, green and red labels, respectively. This assay includes the blue fluorescence data.
Tox21 Assay Protocol Summary:
2,000 HEK293 cells in 5 uL of culture medium containing 10% dialyzed FBS per well were dispensed into black wall/clear bottom 1536-well plates using a Multidrop Combi Dispenser (Thermo Scientific). The assay plates were incubated for 4-5 hr at 37C to allow cell attachment to the well bottom, followed by the transfer of 23 nL compound or DMSO vehicle by a pintool work station (Kalypsys, San Diego, CA). After the assay plates were incubated overnight at 37C and 5% CO2, fluorescence intensities in the assay plates were measured by an Envision (PerkinElmer, Shelton, CT) plate reader using three labels for measuring blue, green and red fluorescence at […] 460, 535 and 590nm respectively.

| Structure (SMILES) | Potency | fluorescence, % of triamterene |
| --- | --- | --- |
| NCCCOCCOCCOCCCN | inactive | – |
| CCCCOCCOCCOCCOCCO | inactive | – |
| OCCC1CCCCN1 (stereo not given) | inactive | – |
| Cc1c(Cn2ccnc2)c2ccccc2n1CCC(=O)O | inactive | – |
| CC1(C)CCC(C)(C)c2cc(NC(=O)c3ccc(C(=O)O)cc3)ccc21 | inactive | – |
| Cc1ccc(C)o1 | inactive | – |
| CC(=O)O[C@H]1C[C@@H]2CC[C@@H]3[C@H](CC[C@@]4(C)[C@H]3C[C@H]([N+]3(C)CCCCC3)[C@@H]4OC(C)=O)[C@@]2(C)C[C@@H]1N1CCCCC1 | inactive | – |
| CCN(CC)CCOc1ccc2c(c1)C(=O)c1cc(OCCN(CC)CC)ccc1-2 | inactive | – |
| CCCc1ccccc1 | inactive | – |
| CC1=CC(=O)/C(=C(/C)O)C(=O)O1 | inactive | – |
| CCN(CC)C(C)=O | inactive | – |
| CN(C(=O)CCCOc1ccc2[nH]c(=O)ccc2c1)C1CCCCC1 | inactive | – |
| CCCCCC(CO)CCC (stereo not given) | inactive | – |
| CCCC(C)C | inactive | – |
| COc1ccccc1OC(=O)Oc1ccccc1OC | inactive | – |
| O=C(CCN1CCN2CCCC2C1)N1c2ccccc2Sc2ccc(Cl)cc21 (stereo not given) | inactive | – |
| Nc1ccc(C(=O)Nc2ccccc2N)cc1 | inactive | – |
| NCc1ccccc1 | inactive | – |
| CCCCCCCCCCCCCCCCCBr | – | 0.159% [at 18.6 µM] (inactive) |
| C1=Cc2ccccc2C1 | inactive | – |

| Structure (SMILES) | Potency | fluorescence, % of triamterene |
| --- | --- | --- |
| O=C(Nc1ccccc1)OCC(CN1CCCCC1)OC(=O)Nc1ccccc1 (stereo not given) | – | 0.0079% [at 18.6 µM] (inactive) |
| CC(C)(C)C1CCCCC1O (stereo not given) | inactive | – |
| CC(C)(C)c1ccc(S)cc1 | inactive | – |
| COc1cc(C(C)(C)C)c(O)c(C(C)(C)C)c1 | inactive | – |
| COC(=O)C(C)=O | inactive | – |
| CCOc1nc2cccc(C(=O)O)c2n1Cc1ccc(-c2ccccc2-c2nn[nH]n2)cc1 | inactive | – |
| CCC(=O)OC(C)(C)C1CC=C(C)CC1 (stereo not given) | inactive | – |
| O=C(NS(=O)(=O)/C=C/c1cccs1)c1ccc(F)cc1Br | inactive | – |
| CC[C@@H]1C[C@H](N(Cc2cc(C(F)(F)F)cc(C(F)(F)F)c2)C(C)=O)c2cc(C(F)(F)F)ccc2N1C(=O)OC(C)C | inactive | – |
| CC(Cc1cccc(C(F)(F)F)c1)NCCOC(=O)c1ccccc1 (stereo not given) | inactive | – |
| CC(=O)c1c(C)c([N+](=O)[O-])c(C(C)(C)C)c([N+](=O)[O-])c1C | inactive | – |
| CN(C)CC/C=C1\c2ccccc2COc2ccccc21 | inactive | – |
| Cn1sccc1=O | inactive | – |
| Nc1nc(N)c(-c2ccccc2)s1 | inactive | – |
| Oc1ccc(O)c2c(O)cccc12 | inactive | – |
| CCN(CC)CCc1nc(-c2ccccc2)no1 | – | -0.138% [at 18.6 µM] (inactive) |
| CCCCCCCCN(C)C | inactive | – |
| c1ccc(-c2nc[nH]c2-c2ccccc2)cc1 | inactive | – |
| O=C(NN1CCCC1)NS(=O)(=O)c1ccc(Cl)cc1 | inactive | – |
| COc1ccc(C(C)=O)cc1 | inactive | – |

From PubChem BioAssay (Tox21)
